One assay concerns Plasmodium falciparum. In words: GSK_TCMDC: Inhibition of Plasmodium falciparum 3D7 in whole red blood cells, using parasite LDH activity as an index of growth. Test compounds present at 2uM. In kind it is functional.
Regarding `Cc1ccc(O)cc1Nc1ccnc2ccc(-c3csc(CNCCN4CCOCC4)n3)cc12`, the Inhibition (as a rule, the change of the read-out against control, counted positive when it falls) is given as 100%.

Consider `CCC(C)c1ccc(NC(=O)c2ccc(S(=O)(=O)Nc3ccc(OC)c(N4CCN(CC5CC5)CC4)c3)cc2)cc1.O=C(O)C(F)(F)F` (stereo not drawn), for which the Inhibition amounted to 94%.

Molecule `Cc1cccc2nc(-c3cccc(-c4ccc(NC(=O)CC5NC(=O)c6ccccc65)cc4)c3)[nH]c12` (stereo not drawn) returned an Inhibition of 100%.

In the case of `Cn1cncc1C(=O)Nc1cccc(-c2csc(-c3nc4ccccc4[nH]3)c2)c1`, the Inhibition stood at 100%.

`CC(=O)O.Cc1cc(F)ccc1[C@H]1CNCCN1C(=O)N(C)[C@@H](C)c1cc(C(F)(F)F)cc(C(F)(F)F)c1` displayed an Inhibition of 100%.

Molecule `CCCCCCC(C)c1cc(OCCN(CC)CC)c2c(c1)OC(C)(C)C=C2c1ccncc1.Cl` (stereo not drawn) had an Inhibition of 90%.

For the molecule `Cc1cc(N(C)C)nc(Nc2ccc(NC(=O)C3CCCCC3)cc2)n1`, the Inhibition is 100%.

`COc1ccc(CCc2ccc(-c3c(C)[nH]c(C)c(Cl)c3=O)cc2)cc1` yielded an Inhibition of 98%.

As for `CCCc1c(Cl)cc(CNCCCNc2nc3ccncc3[nH]2)cc1Cl`, the Inhibition came to 98%.

`CC(C)N1CCN(CCCCNc2c3ccccc3nc3ccccc23)CC1.Cl`: the Inhibition stood at 100%.

The molecule `c1cncc(-c2cccc(CNc3nccc(Nc4ccc(OCCN5CCOCC5)cc4)n3)c2)c1` yielded an Inhibition of 93%.

`Nn1c(=O)oc2ccc(Cl)cc2c1=O` yielded an Inhibition of 97%.

`CC(C)C(C)(C#N)NC(=O)CSc1nc2ccc([N+](=O)[O-])cc2s1` (stereo not drawn) came in with an Inhibition of 95%.

In the case of `CN(C)CCN(Cc1ccccc1-c1ccc(CNCCc2ccccc2)cc1)C(=O)NC1CCCCC1.O=C(O)C(F)(F)F`, the Inhibition stood at 88%.

In the case of `Cc1ccc2c(=NN=Cc3cccc(Cl)c3)cc(C)[nH]c2c1`, the Inhibition came out at 96%.

Take `Cc1[nH]c(C)c(-c2ccc(OCCSc3ccncc3)cc2)c(=O)c1Br`: the Inhibition is 95%.

As for `COc1ccc2[nH]c(C)cc(=NN=Cc3ccc(Cl)cc3)c2c1`, the Inhibition was found to be 100%.

Regarding `Cc1ncc([N+](=O)[O-])n1CCOC(=O)NC(Nc1ccc(Br)cc1)C(Cl)(Cl)Cl` (stereo not drawn), the Inhibition was determined as 99%.

Turning to `CCCCNc1nc(NCCCC)c2c(C)c(Cc3ccccc3)c(NCCCC)nc2n1.Cl`, the Inhibition worked out at 95%.

With `CNC(=O)NC1=NC(C)(C)N(OCc2ccc(Cl)c(Cl)c2)C(NC(=O)NC)=N1`, the Inhibition came to 99%.

The molecule `CC(=O)Nc1ccc(CN2CCC(NC(=O)c3ccc(-c4ccc(N(C)C)cc4)s3)CC2)cc1.O=C(O)C(F)(F)F` yielded an Inhibition of 100%.

Consider `CC(C)(C)c1cc([N+](=O)[O-])cc(C(=O)Nc2ccccc2C(F)(F)F)c1O`, for which the Inhibition turned out to be 96%.

On to `CN1CCCN(Cc2ccc(-c3ccc(NC(=O)c4cccc(C#N)c4)cc3)cc2)CC1.O=C(O)C(F)(F)F`, for which the Inhibition amounted to 97%.

`Cc1ccc(-c2ccc3c(c2)C=C(C(=O)NC2CCN(CCNC(=O)c4cccc(C(F)(F)F)c4)CC2)CCC3)cc1.O=C(O)C(F)(F)F` displayed an Inhibition of 100%.

For the molecule `CC(C)CNCc1ccc(-c2cccc(CN(C(=O)NCCc3ccccc3)C3CCN(Cc4ccccc4)CC3)c2)cc1.O=C(O)C(F)(F)F`, the Inhibition is recorded as 100%.

`O=C(Nc1ccc(Br)c(Cl)c1)c1cc([N+](=O)[O-])cc2cn[nH]c12` registered an Inhibition of 99%.

`CCC(C)NC(=O)CN1CN(c2ccccc2)C2(CCN(C(=O)c3ccc(C(C)(C)C)cc3)CC2)C1=O` (stereo not drawn): the Inhibition is on record as 100%.

`C=CCC(CC=C)N1C(=O)C(c2ccccc2)(c2ccccc2)N=C1N.O=CO` displayed an Inhibition of 98%.

A further assay relates to Plasmodium falciparum. In words: GSK_TCMDC: Inhibition of Plasmodium falciparum Dd2 in whole red blood cells, using parasite LDH activity as an index of growth. Test compounds present at 2uM. Format: functional.
`CC(C)(C)OC(=O)NCc1ccc(Nc2nnc(-c3cccc(C(=O)NCCC(c4ccccc4)c4ccccc4)c3)o2)cc1` had an Inhibition of 89%.

Turning to `Clc1ccccc1CNc1noc(-c2sccc2Br)n1`, the Inhibition is on record as 93%.

`COC(=O)C(NC(=O)c1ccc(-c2ccc(-c3nc4ccccc4[nH]3)s2)cc1)c1ccc(O)cc1` (stereo not drawn) displayed an Inhibition of 49%.

For `NCC1CCCN1Cc1cccc(-c2ccc(-c3nc4cc(C(F)(F)F)ccc4[nH]3)s2)c1.O=C(O)C(F)(F)F` (stereo not drawn), the Inhibition came out at 96%.

In the case of `CC(C)(C)c1ccc(NC(=O)c2cccc(CN3CCN(Cc4cccc(O)c4)CC3)c2)cc1.O=C(O)C(F)(F)F`, the Inhibition turned out to be 3%.

As to `Cl.Nc1c2c(nc3ccc(NC(=O)Cc4ccccc4)cc13)CCCC2`, the Inhibition amounted to 0%.

As to `Cc1ccc(O)c(-c2cc(C(=O)Nc3ccc(S(=O)(=O)N4CCCCCC4)cc3)[nH]n2)c1`, the Inhibition is on record as 80%.

Molecule `COc1cc2ncnc(Nc3ccc4nc(-c5ccccc5)[nH]c4c3)c2cc1OC.Cl` registered an Inhibition of 32%.

The molecule `CCCCCCCn1c(=N)n(CC(O)c2ccc(Cl)c(Cl)c2)c2ccccc21.Cl` (stereo not drawn) yielded an Inhibition of 100%.

`CCN1CCC(N(Cc2ccc(-c3ccc(C(F)(F)F)cc3)cc2)C(=O)Cn2nc(C)c(=O)cc2SCc2ccc(F)cc2)CC1.O=C(O)C(O)C(O)C(=O)O` showed an Inhibition of 94%.

`COc1ccc(CNCc2cccc(-c3cccc(-c4nc5cc(F)ccc5[nH]4)c3)c2)cc1.O=C(O)C(F)(F)F` had an Inhibition of 55%.

With `O=C(NCCc1ccccc1)N(Cc1ccccc1-c1ccc(CNC2CCCC2)cc1)C1CCN(Cc2ccccc2)CC1.O=C(O)C(F)(F)F`, the Inhibition came to 95%.

The molecule `Cc1ccc(O)cc1Nc1ccnc2ccc(-c3csc(CNCCN4CCOCC4)n3)cc12` gave an Inhibition of 97%.

On to `CCC(C)c1ccc(NC(=O)c2ccc(S(=O)(=O)Nc3ccc(OC)c(N4CCN(CC5CC5)CC4)c3)cc2)cc1.O=C(O)C(F)(F)F` (stereo not drawn), for which the Inhibition is on record as 17%.

The molecule `Cc1cccc2nc(-c3cccc(-c4ccc(NC(=O)CC5NC(=O)c6ccccc65)cc4)c3)[nH]c12` (stereo not drawn) showed an Inhibition of 67%.

`Cn1cncc1C(=O)Nc1cccc(-c2csc(-c3nc4ccccc4[nH]3)c2)c1`: the Inhibition came out at 64%.

On to `CC(=O)O.Cc1cc(F)ccc1[C@H]1CNCCN1C(=O)N(C)[C@@H](C)c1cc(C(F)(F)F)cc(C(F)(F)F)c1`, for which the Inhibition was 99%.

Molecule `CCCCCCC(C)c1cc(OCCN(CC)CC)c2c(c1)OC(C)(C)C=C2c1ccncc1.Cl` (stereo not drawn) displayed an Inhibition of 71%.

Take `Cc1cc(N(C)C)nc(Nc2ccc(NC(=O)C3CCCCC3)cc2)n1`: the Inhibition was 68%.

`COc1ccc(CCc2ccc(-c3c(C)[nH]c(C)c(Cl)c3=O)cc2)cc1` returned an Inhibition of 97%.

Consider `CCCc1c(Cl)cc(CNCCCNc2nc3ccncc3[nH]2)cc1Cl`, for which the Inhibition was found to be 0%.

Regarding `CC(C)N1CCN(CCCCNc2c3ccccc3nc3ccccc23)CC1.Cl`, the Inhibition came to 0%.

`c1cncc(-c2cccc(CNc3nccc(Nc4ccc(OCCN5CCOCC5)cc4)n3)c2)c1` had an Inhibition of 27%.

`Nn1c(=O)oc2ccc(Cl)cc2c1=O`: the Inhibition was found to be 96%.

The molecule `CC(C)C(C)(C#N)NC(=O)CSc1nc2ccc([N+](=O)[O-])cc2s1` (stereo not drawn) registered an Inhibition of 81%.

In turn, `CN(C)CCN(Cc1ccccc1-c1ccc(CNCCc2ccccc2)cc1)C(=O)NC1CCCCC1.O=C(O)C(F)(F)F` came in with an Inhibition of 89%.

Molecule `Cc1ccc2c(=NN=Cc3cccc(Cl)c3)cc(C)[nH]c2c1` displayed an Inhibition of 52%.

Molecule `Cc1[nH]c(C)c(-c2ccc(OCCSc3ccncc3)cc2)c(=O)c1Br` returned an Inhibition of 95%.

As to `COc1ccc2[nH]c(C)cc(=NN=Cc3ccc(Cl)cc3)c2c1`, the Inhibition is recorded as 100%.

In turn, `Cc1ncc([N+](=O)[O-])n1CCOC(=O)NC(Nc1ccc(Br)cc1)C(Cl)(Cl)Cl` (stereo not drawn) gave an Inhibition of 100%.

`CCCCNc1nc(NCCCC)c2c(C)c(Cc3ccccc3)c(NCCCC)nc2n1.Cl` displayed an Inhibition of 84%.

The molecule `CNC(=O)NC1=NC(C)(C)N(OCc2ccc(Cl)c(Cl)c2)C(NC(=O)NC)=N1` registered an Inhibition of 0%.

Molecule `CC(=O)Nc1ccc(CN2CCC(NC(=O)c3ccc(-c4ccc(N(C)C)cc4)s3)CC2)cc1.O=C(O)C(F)(F)F` yielded an Inhibition of 57%.

`CC(C)(C)c1cc([N+](=O)[O-])cc(C(=O)Nc2ccccc2C(F)(F)F)c1O` registered an Inhibition of 99%.

The molecule `CN1CCCN(Cc2ccc(-c3ccc(NC(=O)c4cccc(C#N)c4)cc3)cc2)CC1.O=C(O)C(F)(F)F` gave an Inhibition of 67%.

For the molecule `Cc1ccc(-c2ccc3c(c2)C=C(C(=O)NC2CCN(CCNC(=O)c4cccc(C(F)(F)F)c4)CC2)CCC3)cc1.O=C(O)C(F)(F)F`, the Inhibition was 56%.

Take `CC(C)CNCc1ccc(-c2cccc(CN(C(=O)NCCc3ccccc3)C3CCN(Cc4ccccc4)CC3)c2)cc1.O=C(O)C(F)(F)F`: the Inhibition came out at 94%.

`O=C(Nc1ccc(Br)c(Cl)c1)c1cc([N+](=O)[O-])cc2cn[nH]c12` came in with an Inhibition of 63%.

In the case of `CCC(C)NC(=O)CN1CN(c2ccccc2)C2(CCN(C(=O)c3ccc(C(C)(C)C)cc3)CC2)C1=O` (stereo not drawn), the Inhibition is given as 100%.

As to `C=CCC(CC=C)N1C(=O)C(c2ccccc2)(c2ccccc2)N=C1N.O=CO`, the Inhibition is recorded as 97%.
